Assay in all cases: NCI-60 one-dose screen, 48 h (100 = growth as untreated, 0 = no growth, -100 = all killed)
One assay relates to NCI-H23 lung. The following applies: 10 µM unless noted.
The subject of another assay is NCI-H226 lung. The following applies: 10 µM unless noted.
The test system of the next assay is NCI-H322M lung. The conditions noted are these: 10 µM unless noted.
The subject of a further assay is NCI-H460 lung. The conditions noted are these: 10 µM unless noted.
The subject of another assay is HOP-92 NSCLC. The following applies: 10 µM.
In another assay the test system is NCI-H522 lung. The following applies: 10 µM.
A further assay has as its system A549/ATCC NSCLC. The conditions noted are these: 10 µM unless noted.
A further assay concerns 786-0 renal. The conditions noted are these: 10 µM unless noted.
The subject of another assay is DU-145 prostate. The following applies: 10 µM unless noted.
The subject of another assay is K-562 leukemia. The following applies: 10 µM unless noted.
The test system of a further assay is MALME-3M melanoma. The following applies: 10 µM unless noted.
The subject of another assay is MDA-MB-231 breast. The following applies: 10 µM unless noted.
The next assay deals with RXF 393 renal. The conditions noted are these: 10 µM unless noted.
The subject of the next assay is SF-268 CNS. The conditions noted are these: 10 µM unless noted.
The subject of a further assay is SF-295 CNS. The following applies: 10 µM unless noted.
The test system of another assay is SF-539 CNS. The conditions noted are these: 10 µM unless noted.
The subject of the next assay is UACC-257 melanoma. The conditions noted are these: 10 µM unless noted.
A further assay deals with M14 melanoma. The conditions noted are these: 10 µM unless noted.
The subject of the next assay is COLO 205 colon. The conditions noted are these: 10 µM unless noted.

About 83,000 compounds went through this panel and 20% of them were active in at least one assay; those are over-represented in the sample as a whole.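 96-well plates, one dose, 48 hours. Percent growth reported; active if below 10.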 A number with no mark means an inactive call. Active and inactive are the calls of the source.

Turning to `COc1cc(-c2cc3cnccc3c3nc(N)c4ccncc4c23)cc(OC)c1OC`, the growth is 64.3% with NCI-H23 lung; 56.1% in the assay with NCI-H226 lung; 58.7% in the assay with NCI-H322M lung; 54.9% in the assay on NCI-H460 lung; -0.882% (active) in the assay on HOP-92 NSCLC; 57.1% with NCI-H522 lung. The growth in the assay on A549/ATCC NSCLC was 42.5%; in the assay on 786-0 renal it was 24.8%; in the assay on DU-145 prostate, 62.3%; in the assay on K-562 leukemia, 24.1%; in the assay on MALME-3M melanoma, 59.8%; in the assay with MDA-MB-231 breast, 42.9%. Further, the growth in the assay on RXF 393 renal is 8.24% (active); with SF-268 CNS it was 49.4%; in the assay with SF-295 CNS, 67.3%; in the assay on SF-539 CNS, 38%; with UACC-257 melanoma, 92.2%; in the assay on M14 melanoma, 68.1%.
For the compound `Cn1c2c(cc(S(=O)(=O)c3ccccc3)c1=O)CCc1c-2cnn1-c1ccc(Cl)cc1`, the growth in the assay with NCI-H23 lung was 69.7%; with NCI-H226 lung, -14.8% (active); in the assay with NCI-H322M lung, 38.9%; in the assay on NCI-H460 lung, 20.3%; in the assay on HOP-92 NSCLC, -34.2% (active); in the assay with NCI-H522 lung, -11.3% (active). Also, the growth with A549/ATCC NSCLC is 8.48% (active); in the assay on COLO 205 colon, 77.5%; in the assay on DU-145 prostate it was 8.78% (active); in the assay with K-562 leukemia it was 39.8%; in the assay with MALME-3M melanoma it was -70.7% (active); in the assay with MDA-MB-231 breast, 31.3%. The growth with RXF 393 renal was 2.65% (active); in the assay with SF-268 CNS it was 32.9%; in the assay with SF-295 CNS, -4.18% (active); in the assay on SF-539 CNS it was -19% (active); in the assay with UACC-257 melanoma, 11.7%; in the assay with M14 melanoma, 64%.
On to `C=C(C)[C@@H]1CC[C@]2(COC(=O)c3ccccc3C(=O)O)CC[C@]3(C)[C@H](CC[C@@H]4[C@@]5(C)CCCNC(C)(C)[C@@H]5CC[C@]43C)[C@@H]12`, for which the growth in the assay with NCI-H23 lung is 80.7%; in the assay with NCI-H226 lung, 66.3%; with NCI-H322M lung, 93.3%; in the assay on NCI-H460 lung it was 55.9%; in the assay with HOP-92 NSCLC it was 86.1%; in the assay on NCI-H522 lung, 78.3%. The growth is 61.4% in the assay on A549/ATCC NSCLC; 84.4% with 786-0 renal; 65.9% with DU-145 prostate; 68.2% with MALME-3M melanoma; 94.3% in the assay with MDA-MB-231 breast; 73.2% in the assay on SF-268 CNS. The growth in the assay with SF-295 CNS is 66.6%; with SF-539 CNS it was 75.7%; in the assay on UACC-257 melanoma, 81.7%; in the assay with M14 melanoma, 61.7%.
For the compound `O=C1OC(c2ccc(-c3ccccc3)cc2)=C/C1=C/c1c2ccccc2cc2ccccc12`, the growth in the assay with NCI-H23 lung was 99.4%; in the assay with NCI-H226 lung, 78.5%; in the assay on NCI-H322M lung, 113%; in the assay with NCI-H460 lung, 94.5%; in the assay on HOP-92 NSCLC it was 79.2%; with NCI-H522 lung it was 109%. In addition, the growth in the assay with A549/ATCC NSCLC is 25.8%; with COLO 205 colon it was 101%; in the assay with DU-145 prostate it was 121%; in the assay with K-562 leukemia it was 93.3%; in the assay on MALME-3M melanoma it was 113%; in the assay with MDA-MB-231 breast, 98.5%. Moreover, the growth in the assay on SF-268 CNS is 95.9%; with SF-539 CNS, 110%; with UACC-257 melanoma, -47.9% (active); in the assay on M14 melanoma, 108%.
For `O=c1c(N=Nc2nccs2)c(-c2ccccc2)[nH]n1-c1nc(-c2ccccc2)cs1`, the growth in the assay with NCI-H23 lung was 36.3%; with NCI-H226 lung it was 56.2%; in the assay with NCI-H322M lung it was 24.5%; in the assay with NCI-H460 lung it was 22.5%; with HOP-92 NSCLC, -8.96% (active); in the assay with NCI-H522 lung, 20.9%. The growth is 36.3% in the assay with A549/ATCC NSCLC; 43.7% with 786-0 renal; 43.8% in the assay with DU-145 prostate; 32.4% in the assay on K-562 leukemia; 72% in the assay on MALME-3M melanoma; 53.1% in the assay with MDA-MB-231 breast. Also, the growth in the assay with RXF 393 renal was 65.2%; with SF-268 CNS, 32.3%; with SF-295 CNS, 25%; in the assay with SF-539 CNS it was 39.7%; in the assay on UACC-257 melanoma, 39.6%; in the assay with M14 melanoma it was 28.3%.
Consider `COc1ccc(NC(=O)/C=C(C)/C=C/C=C(C)/C=C/C2=C(C)CCCC2(C)C)cc1`, for which the growth in the assay with NCI-H23 lung was 93.4%; in the assay on NCI-H226 lung, 78.2%; in the assay with NCI-H322M lung, 90.8%; in the assay with NCI-H460 lung, 30.6%; with HOP-92 NSCLC it was 62%; with NCI-H522 lung it was 51.7%. For the same compound, the growth is 39.9% with A549/ATCC NSCLC; 33% in the assay on COLO 205 colon; 101% in the assay with DU-145 prostate; 46.7% in the assay with K-562 leukemia; 68.1% in the assay with MALME-3M melanoma; 38.3% in the assay with MDA-MB-231 breast. Besides, the growth in the assay on RXF 393 renal is 79.4%; with SF-268 CNS it was 81.4%; in the assay with SF-295 CNS, 80%; with SF-539 CNS it was 32.8%; with UACC-257 melanoma, 87.4%.
As for `CC(C)OC(=O)[C@H](C)N[P@@](=O)(OC[C@@]1(C)O[C@@H](n2cc(F)c(N)nc2=O)C[C@@H]1O[P@](=O)(N[C@@H](C)C(=O)OC(C)C)Oc1ccccc1)Oc1ccccc1`, the growth with NCI-H23 lung is 94.4%; in the assay on NCI-H226 lung, 96.4%; in the assay with NCI-H322M lung, 102%; in the assay with NCI-H460 lung, 28.7%; in the assay with HOP-92 NSCLC it was 85.1%; with NCI-H522 lung, 85.6%. The growth is 92.2% in the assay with A549/ATCC NSCLC; 104% in the assay with 786-0 renal; 103% in the assay with DU-145 prostate; 91.1% in the assay on MALME-3M melanoma; 119% with MDA-MB-231 breast; 54% in the assay with SF-268 CNS. In addition, the growth in the assay with SF-295 CNS was 103%; in the assay on SF-539 CNS, 63.3%; in the assay on UACC-257 melanoma, 92.6%; with M14 melanoma it was 91.6%.
Regarding `CC(=O)NNC(=O)c1sc(NC(C)=O)nc1C`, the growth is 98.2% in the assay on NCI-H23 lung; 93.1% in the assay on NCI-H226 lung; 121% in the assay on NCI-H322M lung; 108% with NCI-H460 lung; 139% with NCI-H522 lung; 104% with A549/ATCC NSCLC. Also, the growth was 122% in the assay with 786-0 renal; 108% in the assay on COLO 205 colon; 113% in the assay on DU-145 prostate; 61.4% with K-562 leukemia; 168% with MALME-3M melanoma; 100% in the assay with MDA-MB-231 breast. Moreover, the growth in the assay with RXF 393 renal was 112%; with SF-268 CNS it was 93.2%; in the assay with SF-295 CNS it was 106%; in the assay on SF-539 CNS it was 97.8%; in the assay with UACC-257 melanoma it was 105%; in the assay on M14 melanoma, 115%.
For the compound `CC1(C)NCCC[C@]2(C)[C@H]3CC=C4[C@@H]5C[C@](C)(COC(=O)c6ccccc6C(=O)O)CC[C@]5(C)CC[C@@]4(C)[C@]3(C)CC[C@@H]12`, the growth was 66.9% with NCI-H23 lung; 86.5% in the assay on NCI-H226 lung; 91% in the assay on NCI-H322M lung; 29.7% in the assay on NCI-H460 lung; 54.9% in the assay with HOP-92 NSCLC; 79% in the assay on NCI-H522 lung. The growth in the assay on A549/ATCC NSCLC was 56.7%; in the assay on 786-0 renal, 65.2%; in the assay on DU-145 prostate, 79.3%; in the assay with MALME-3M melanoma, 66.3%; in the assay on MDA-MB-231 breast it was 84%; in the assay on SF-268 CNS, 60.7%. In addition, the growth was 60.3% with SF-295 CNS, 66.6% with SF-539 CNS, 67.8% in the assay with UACC-257 melanoma and 69.3% in the assay on M14 melanoma.

The record behind these values is PubChem BioAssay (NCI).
